Bfl-1 A1 inh: inhibitors of the anti-apoptotic protein A1, read as caspase activation; MEF A1-2A-BIM cells, Caspase-Glo 3/7 luminescence, 3 h; percent of clofoctol response, vehicle zero; AID 2462; 0.066% of 330,000 active; caspase activation, % (concentration not given with the values);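 active means over half of replicate activation scores above 10%, or exactly half above 10 with the replicate mean above 10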
MOR-DOR ag: agonists of human mu-delta opioid receptor heterodimerization. 0.3% of 340,000 active. cells, OPRM1-OPRD1 heterodimerization, luminescence. AID 504326. activation, % at 9.3 µM; in the data active means activation above about 18%;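 further: 0% = vehicle-treated cells and 100% = reference agonist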
Target sequence (P35372 whole entry, looked up): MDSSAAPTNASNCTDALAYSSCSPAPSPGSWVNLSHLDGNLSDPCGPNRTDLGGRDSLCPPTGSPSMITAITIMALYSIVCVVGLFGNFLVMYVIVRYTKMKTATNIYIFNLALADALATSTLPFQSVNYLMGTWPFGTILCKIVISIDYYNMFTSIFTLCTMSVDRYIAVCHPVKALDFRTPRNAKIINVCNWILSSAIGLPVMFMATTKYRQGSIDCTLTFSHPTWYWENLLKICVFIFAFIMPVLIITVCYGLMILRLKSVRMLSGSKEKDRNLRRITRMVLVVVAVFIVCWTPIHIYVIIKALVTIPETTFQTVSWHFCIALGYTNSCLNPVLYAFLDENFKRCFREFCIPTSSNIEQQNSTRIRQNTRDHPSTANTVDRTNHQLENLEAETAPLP
Target sequence (P41143 whole entry, looked up): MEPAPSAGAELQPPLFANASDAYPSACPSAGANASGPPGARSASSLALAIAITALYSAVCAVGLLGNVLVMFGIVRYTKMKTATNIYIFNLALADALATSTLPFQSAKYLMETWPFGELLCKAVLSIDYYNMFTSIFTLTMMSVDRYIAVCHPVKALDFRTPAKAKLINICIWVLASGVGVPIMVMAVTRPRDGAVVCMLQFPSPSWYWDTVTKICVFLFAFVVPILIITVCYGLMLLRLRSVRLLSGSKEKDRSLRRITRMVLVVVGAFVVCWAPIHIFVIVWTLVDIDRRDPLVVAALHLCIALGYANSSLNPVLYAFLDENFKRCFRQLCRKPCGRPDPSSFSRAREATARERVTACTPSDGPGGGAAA
HTR5A inv ag: inverse agonist of human HTR5A in OPRM1-OPRD1 counter-screen | P47898 | HTR5A cell line, luminescence, inverse agonism | inhibition, % at 9.3 µM | 0.083% of 340,000 active; in the data active means inhibition mostly above about 23%, no sharp cut-off; inactive means mostly below about 18%;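 further: 0% = cells with DMSO and 100% = no-cell wells with DMSO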
OPRM1-OPRD1 inv: inverse agonists of human mu-delta opioid receptor heterodimerization | cell-based MOR-DOR heterodimer luminescence, inverse agonism | 0.21% of 340,000 active | inhibition, % at 9.3 µM | AID 504357; in the data active means inhibition above about 22%, passing the limit was not always enough;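 further: 0% = cells with DMSO and 100% = wells without cells with DMSO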
HTR5A ag ctr: HTR5A agonism, opioid heterodimer counter-screen; 0.61% of 340,000 active; P47898; HTR5A agonist assay, luminescence, cell-based; activation, % at 9.3 µM; in the data active means activation mostly above about 9.5%, no sharp cut-off; inactive means mostly below about 7.6%;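 further: 0% = cells with vehicle only and 100% = reference agonist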
OPRM1-D1 inv cf: confirmation of human OPRM1-OPRD1 heterodimerization inverse agonists; cells expressing OPRM1/OPRD1 heterodimer, luminescence; shares compounds with OPRM1-OPRD1 inv; 20% of 580 active; inhibition, % at 9.3 µM; in the data active means inhibition above about 32%;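 further: 0% = cells with DMSO and 100% = wells lacking cells with DMSO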
HTR5A inv count: inverse agonist of human HTR5A in OPRM1-OPRD1 counter-screen | inhibition, % at 9.3 µM | HTR5A-expressing cells, luminescence, inverse agonism | 580 tested, under 10 active | shares compounds with OPRM1-OPRD1 inv; call rule not given here;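 further: 0% = cells with DMSO and 100% = no-cell wells with DMSO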
* marks the source's active call; other numbers are inactive results; i = inactive; ? = inconclusive; nt = no result shown. This is a sample that favours compounds with a hit; in the whole collection about 1.1% have one here.

SMILES	Bfl-1 A1 inh	MOR-DOR ag	HTR5A inv ag	OPRM1-OPRD1 inv	HTR5A ag ctr	OPRM1-D1 inv cf	HTR5A inv count
O=C(CSc1nnc(-c2ccccc2O)o1)N1CCOCC1	nt	0	8	3	-3	nt	nt
CC(C)OC(=O)COc1cc(O)c2c(=O)cc(-c3ccccc3)oc2c1	0	0	-7	-2	7	nt	nt
Cc1ccc(S(=O)(=O)N=Nc2c(O)[nH]c3ccccc23)cc1C	-1	-9	25	47*	-2	-55	1
Cc1ccccc1NC(=O)CCC(=O)OCC(=O)c1cccc([N+](=O)[O-])c1	0	-13	33	60*	-10	i	4
CCC1Nc2ncnc(N3CCN(c4ccccc4)CC3)c2N(Cc2ccc(C)cc2)C1=O (centres undefined)	1	-11	36	50*	-16	36*	56*
Cc1ccc2c(C)c(C(=O)Nc3ccc(S(=O)(=O)Nc4onc(C)c4C)cc3)oc2c1	0	-2	18	12	1	nt	nt
O=C(O)c1cc(-n2nnnc2SCc2ccc([N+](=O)[O-])cc2)ccc1Cl	0	-2	2	11	0	nt	nt
COc1ccccc1-c1oc2ccccc2c1C#CC(C)(C)O	-1	0	1	1	15	nt	nt
Cc1ccc(-c2cccc(NC(=O)C3C(C(=O)O)[C@@H]4C=C[C@H]3C4)c2)o1 (some centres undefined)	1	-1	6	7	-2	nt	nt
O=C(CSc1oc(-c2ccco2)nc1S(=O)(=O)c1ccc(Cl)cc1)NCC1CCCO1 (centres undefined)	1	-1	-5	3	-5	nt	nt
CC(C)(C)N(Cc1ccccc1)C(=O)CN1C(=O)c2ccccc2S1(=O)=O	0	-1	12	7	-3	nt	nt
Cc1ccccc1OCCN1C(=O)C(=O)c2cccc(C)c21	2	-9	-10	58*	2	-224	-55
CC(C)(C)OC(=O)C[C@@H]1C/C=C\C[C@H](CC(=O)N(CCO)Cc2ccccc2)C(=O)NC[C@@H](c2ccccc2)OC1=O	0	-12	36	56*	-10	-427	-1
O=C(OCC(=O)c1ccc(Cl)cc1Cl)c1cnccn1	0	-5	11	40*	-4	18	1
O=C(CNc1ccc(F)cc1)c1ccccc1	-3	-6	14	37*	-6	-9	6
Cc1ccc(-c2n[nH]c(=S)n2C)cc1Cl	-1	-6	19*	33*	-7	2	12
Cc1ccc(Cl)cc1NC(=O)c1cnn2c1NC(c1ccco1)CC2C(F)(F)F (centres undefined)	0	7	-28	-36	0	nt	nt
CN(C)C(CNC(=O)c1cccs1)c1cccnc1 (centres undefined)	1	0	-12	2	2	nt	nt
Cc1ccc(S(=O)(=O)c2nc(S(C)(=O)=O)sc2N2CCOCC2)cc1	-1	-2	-1	8	1	nt	nt
COc1cccc(C(=O)N2CCN=C2SCc2cccnc2)c1OC	?	-3	-5	17	2	nt	nt
CCCN1CCC(=NNc2ccc(C(=O)O)cc2)CC1	0	-8	26	37*	-1	-24	-143
Cn1c(-c2ccc(F)cc2)cnc1NCc1ccccc1F	1	-7	-18	38*	0	-10	-5
COC(=O)c1ccc(NC(=S)NC(=O)c2cccnc2)cc1	0	-6	-4	28*	-7	16	4
Cc1oc2ccc(O)cc2c1C(=O)c1ccc([N+](=O)[O-])cc1	0	4	-30	-23	3	nt	nt
CCC(CC)c1nnc(NC(=O)CN2C(=O)NC3(CCCC3)C2=O)s1	-1	-2	-8	8	0	nt	nt
SMILES	Bfl-1 A1 inh	MOR-DOR ag	HTR5A inv ag	OPRM1-OPRD1 inv	HTR5A ag ctr	OPRM1-D1 inv cf	HTR5A inv count
CN(c1ccccc1C(=O)Nc1ccc(S(=O)(=O)N2CCOCC2)cc1)S(=O)(=O)c1ccccc1	0	-6	5	33*	3	-3	-15
CN(C)CC(=O)c1ccc(-c2ccccc2)cc1	0	-6	0	34*	-1	-42	-12
Cc1nc2ccccn2c1CN(C)C(=O)C1CCC(=O)N(Cc2cccc(F)c2)C1 (centres undefined)	-1	-2	0	12	0	nt	nt
O=C(COC(=O)c1ccccn1)c1cccc(Br)c1	0	-7	17	37*	-2	14	9
CNS(=O)(=O)c1cccc(C(=O)OCC(=O)c2ccc(S(=O)(=O)N3CCCCC3)cc2)c1	0	-10	13	53*	-5	24	18
CN1C(=O)C(O)(CC(=O)c2ccccc2O)c2cc(Br)ccc21 (centres undefined)	2	-13	3	68*	-1	-153	-34
O=C(Cn1ccccc1=O)NCc1ccc(F)cc1	0	2	-25	-12	10	nt	nt
Cc1ccc(NC(=O)CSCC(=O)Nc2ccc(N3CCOCC3)cc2N2CCOCC2)cc1	nt	-2	19	10	-9	nt	nt
Cc1nn(-c2ccccc2)c(N)c1N=Nc1ccccc1	1	3	-13	-15	0	nt	nt
CCc1ccccc1NC(=O)Cn1nc(C(F)(F)F)c2c1CCC2	0	1	11	-6	-9	nt	nt
O=C(C[N+]1(CC#Cc2ccccc2)CCOCC1)c1ccc(Cl)cc1	?	-6	5	33*	-2	i	-14
N#CC(C#N)=C1C=CC=CN1/C(=C\c1ccccc1Cl)C(=O)c1ccccc1	14*	-7	23	35*	2	18	16
COc1ccccc1Cn1c(=S)[nH]c2cc(C(=O)NCc3cccnc3)ccc2c1=O	0	-1	2	4	-1	nt	nt
CCOC(=O)c1sc(NC(=O)c2cc(-c3ccccc3C)nc3ccccc23)c(C#N)c1C	0	-1	-4	4	2	nt	nt
CCCCn1c(=N)n(CC(O)COc2ccccc2)c2ccccc21 (centres undefined)	1	1	-30	-3	1	nt	nt
C=CCn1c(N)c(C(=O)OCCC)c2nc3ccccc3nc21	0	-9	-3	49*	1	-22	-94
CCOC(=O)c1c(N)sc(N)c1C(=O)OCC	0	-10	12	51*	8	i	-4
CC(C)(C)c1cc(Cl)c(O)c(NC(=S)NC(=O)c2cccnc2)c1	1	-10	12	47*	-4	6	9
O=C(NCCc1ccccc1)C(c1cccs1)N(C(=O)c1csnn1)C1CC1 (centres undefined)	0	-2	5	11	-2	nt	nt
CCn1c(Cl)c(C=O)s/c1=N\S(=O)(=O)c1ccccc1	56*	-6	6	34*	-2	20	16
CC(C)(C)c1ccc(OCC(=O)NNC(=S)NC(=O)c2ccccc2[N+](=O)[O-])c(Br)c1	1	-6	16	32*	-4	17	4
Cc1cc(C(=O)COC(=O)C2=COCCO2)c(C)n1-c1ccc2c(c1)OCO2	0	-1	-1	4	-4	nt	nt
CC1(C)C(c2ccccc2)=NC(c2ccc(Br)cc2)N1O (centres undefined)	?	-9	36	46*	0	12	5
OCC1OC(Oc2c[nH]c3ccccc23)C(O)C(O)C1O (centres undefined)	0	-11	-3	58*	1	-5	20
COc1ccccc1OCCCN1C(=O)C(=O)c2cccc(C)c21	0	-8	13	41*	-5	56*	3

Screening results as filed in PubChem.
